Results taken from ChEMBL document CHEMBL3988442, “University of Dundee, Small-Polar-MMV Screening Library” (2021).

Molecular target: AMP-activated protein kinase, AMPK (Homo sapiens) (UniProt P54646+O43741+P54619+Q9UGJ0+Q9Y478+Q13131+Q9UGI9)
Experiment: AMP-dependent Kinase enzyme assay. An in vitro enzyme assay that detects ADP turnover that is directly proportional to AMPK activity. This uses naive AMPK that is activated during the assay with MK-8722
Format: functional
Design: scale not given: direction of the effect not stated beside the values
Conditions: 30 µM

| Compound | Percent Effect [%] |
| --- | --- |
| Cc1nc(NC2(CN3CCCCC3)CCCCC2)c2cnn(C)c2n1 | 5.76 |
| Cc1cc(N2CCC3(CCCN(CCO)C3=O)C2)nc(C)c1C#N (stereo not given) | 14.2 |
| Cc1cc(N2CCN(Cc3ccsc3)C(CCO)C2)nc(N)n1 (stereo not given) | 0.121 |
| O=C(CCn1ccnc1)N1CCCC(n2cncn2)C1 (stereo not given) | 11.8 |
| Cc1nc(CN2CCN(CC(O)CN3CCOCC3)CC2)oc1C (stereo not given) | -2.09 |
| CC(C)(C(=O)N[C@@H]1CCC[C@@H](O)[C@@H]1O)c1cccc(F)c1 | 15.9 |
| C[C@@H]1CN(c2ccc(Cl)cn2)C[C@]1(C)O | -1.99 |
| CN(C1CCCCC1)S(=O)(=O)NCC1Cc2ccccc2O1 (stereo not given) | -9.03 |
| COCC1(C(=O)N[C@H]2CN(c3nnc(C)s3)C[C@@H]2C2CC2)CCC1 | 9.28 |
| COc1ccc(N2CCN(C(=O)CCCc3cn[nH]c3)CC2=O)cc1 | -3.84 |
| COc1ccc(S(=O)(=O)NC(=O)C(C)OC)c(OC)c1 (stereo not given) | -4.37 |
| O=C(NCCn1ccnc1-c1cc2n(n1)CCNC2)c1ccc(F)cc1 | 1.27 |
| NC(=O)NC1CCN(Cc2ccccc2OCC(F)(F)F)CC1 | -5.97 |
| CSCCN1CCC(NC(=O)c2cccc(C3CCCNC3)c2)CC1 (stereo not given) | -2.91 |
| COc1ccc(CN(C)C(=O)CN2CC(n3cccn3)C2)cc1F | -4.28 |
| CC(C)OCCN1CCC(Nc2ncc(Br)cn2)CC1 | 10.5 |
| CN(Cc1noc(C2CC2)n1)C1CCN(CCn2cccn2)C1 (stereo not given) | 5.76 |
| O=C(NC1CCCC1)N1C[C@H]2CN(c3ccncc3)C[C@@]2(C(=O)O)C1 | 9.08 |
| CCc1oc(C(=O)OC)cc1Cn1cccc(C(F)(F)F)c1=O | 6.73 |
| COC(=O)c1ncccc1N1CCCC1 | 9.09 |

| Compound | Percent Effect [%] |
| --- | --- |
| COCCC1(C(=O)O)CCCN(c2cc(C)c3ccccc3n2)C1 (stereo not given) | 3.66 |
| COc1ccc2c(c1)OCC(CNC1CCc3nc(C)nn3C1)=C2 (stereo not given) | 7.59 |
| OC1CCCN(Cc2cn(CC3CCN(C4CCSCC4)CC3)nn2)C1 (stereo not given) | 8.15 |
| Cc1nnc(C(C)N2CCCN(Cc3noc(C4CC4)n3)CC2)o1 (stereo not given) | -4.62 |
| O=C(Cn1cccnc1=O)NCc1cccnc1OCC(F)(F)F | 0.146 |
| CC1CCN(c2ccc(C(=O)N3CCCC3c3nncn3C)cn2)CC1 (stereo not given) | -4.84 |
| CCc1cc(CN2CCCCC2c2ccc(F)cc2)on1 (stereo not given) | 2.23 |
| COc1ccc(F)c(-c2cc(C(=O)NC3CC3)ccn2)c1 | -7.5 |
| CN1C(=O)c2ccc(C(=O)N(Cc3cnn(C)c3)C3CC3)cc2C1=O | 11.4 |
| CN(Cc1ncc(-c2ccccc2C(=O)O)s1)c1ncccn1 | -8.09 |
| O=C(O)c1ccccc1-c1ccc(CN2CC(c3ccncn3)C2)o1 | 11.8 |
| CN(C)c1ncccc1CNC(=O)NCC(c1cccs1)N(C)C (stereo not given) | -9.48 |
| CN(C)Cc1cccc(-c2cccnc2C(=O)NCc2ccco2)c1 | 20 |
| COc1cccc(CN(C)Cc2nc3cc(C)ccc3[nH]2)c1O | 5.48 |
| O=C(CCN1CCCO1)N1CC[C@@H](CNC(=O)N2CCCC2)[C@H](O)C1 | -5.68 |
| CCC(C(=O)NCCc1nc(C)cc(C(F)(F)F)n1)n1cccn1 (stereo not given) | -8.03 |
| O=C(CC1CCc2ccccc21)NC1(C(=O)O)CCOCC1 (stereo not given) | -0.354 |
| O=C(c1cnco1)N1CCC(Cc2cnc3ccccc3c2)CC1 | 18.4 |
| Cc1cccc(C(C)C)c1NC(=O)NCCN(C(C)C)C(C)C | 15.2 |
| CCc1nn(C)c(Cl)c1CN(CCOC)Cc1cnn(C)c1 | 5.81 |
